# The antibiotic and cytotoxicity screens of Wong et al. (2023)
# Hit rate of the full screen: of about 39,000 compounds, about 3,300 (8.5%) were called active. Shown is part of a subset that was picked to be rich in actives.
# Test system: HepG2
# Test: cytotoxicity call (relative viability < 0.9)
# Conditions: 10 µM
row,SMILES,cytotoxicity call
1,C[C@H]1CCCCO[C@@H](CN(C)Cc2ccncc2)[C@@H](C)CN([C@@H](C)CO)C(=O)c2cc(NC(=O)Nc3ccc(C(F)(F)F)cc3)ccc2O1,inactive
2,Cc1ccc(S(=O)(=O)N(C)C[C@@H]2OCCCC[C@@H](C)Oc3ccc(NC(=O)Nc4ccc(F)cc4)cc3C(=O)N([C@H](C)CO)C[C@H]2C)cc1,active
3,C[C@H]1CN([C@@H](C)CO)C(=O)c2cc(NC(=O)c3ccncc3)ccc2O[C@@H]1CN(C)Cc1ccc(Oc2ccccc2)cc1,inactive
4,N[C@@H](CCc1ccccc1Cl)c1ccc2c(c1)OCCO2,active
5,COc1ccc(NC(=O)Nc2ccc3c(c2)C(=O)N([C@H](C)CO)C[C@@H](C)[C@H](CN(C)C(=O)Cc2ccccc2)OCCCC[C@H](C)O3)cc1,inactive
6,C[C@H](CO)N1C[C@H](C)[C@@H](CN(C)Cc2ccc(Cl)c(Cl)c2)Oc2ccc(NC(=O)Nc3ccccc3)cc2CC1=O,inactive
7,O=C(CN1CCOCC1)NCC[C@H]1CC[C@@H](NC(=O)c2ccc3c(c2)OCO3)[C@@H](CO)O1,inactive
8,CC(C)CC(NC(=O)C(C)NC(=O)CNC(=O)C(NC=O)C(C)C)C(=O)NC(C)C(=O)NC(C(=O)NC(C(=O)NC(C(=O)NC(Cc1c[nH]c2ccccc12)C(=O)NC(CC(C)C)C(=O)NC(Cc1c[nH]c2ccccc12)C(=O)NC(CC(C)C)C(=O)NC(Cc1c[nH]c2ccccc12)C(=O)NC(CC(C)C)C(=O)NC(Cc1c[nH]c2ccccc12)C(=O)NCCO)C(C)C)C(C)C)C(C)C (centres undefined) [GRAMICIDIN (gramicidin A shown) ],active
9,COc1cccc(S(=O)(=O)N2C[C@H](O)COC[C@H]3O[C@H](CC(=O)NCCCN4CCOCC4)CC[C@@H]32)c1,inactive
10,CC(C)(C)[S@@](=O)N1Cc2cc(C(=O)N3CCc4ccccc4C3)nc(-c3cccc(-c4cccnc4)c3)c2[C@H]1CCO,inactive
11,COc1ccc([Si](C)(C)[C@H]2[C@H](CCO)O[C@@]3(C(=O)N(Cc4ccccc4)c4ccc(N(C=O)c5ccccc5)cc43)[C@@H]2C)cc1,active
12,OCCC12CC3CC(CC(C3)C1)C2,inactive
13,Cc1ccc(S(=O)(=O)[N-]Cl)cc1.[Na+],inactive
14,C[C@H]1CN([C@@H](C)CO)C(=O)c2cccc(NC(=O)C3CCCCC3)c2O[C@@H]1CN(C)Cc1ccc(Oc2ccccc2)cc1,inactive
15,OCc1ccc(O[C@@H]2O[C@H](CO)[C@@H](O)[C@H](O)[C@H]2O)cc1,inactive
16,C[C@H](CO)N1C[C@H](C)[C@@H](CN(C)C(=O)Nc2ccc(F)cc2)Oc2c(NC(=O)c3ccc(-c4nccs4)cc3)cccc2C1=O,inactive
17,C[C@@H]1CCCCO[C@@H](CN(C)Cc2ccccc2)[C@@H](C)CN([C@H](C)CO)C(=O)c2cc(NC(=O)Nc3ccc(F)cc3)ccc2O1,inactive
18,COc1cccc(S(=O)(=O)N(C)C[C@@H]2Oc3cc(C4=CCCC4)ccc3S(=O)(=O)N([C@@H](C)CO)C[C@H]2C)c1,inactive
19,Cc1cc(C(=O)Nc2cccc3c2O[C@H](CN(C)C(=O)NC2CCCCC2)[C@@H](C)CN([C@@H](C)CO)C3=O)n(C)n1,inactive
20,NC[C@@H]1CC(=O)N(c2ccccc2)C1,active

row,SMILES,cytotoxicity call
1,C[C@@H]1CN([C@H](C)CO)C(=O)Cc2cc(NC(=O)Nc3ccc(F)cc3)ccc2O[C@H]1CN(C)C(=O)Nc1ccc(C(F)(F)F)cc1,inactive
2,Cc1noc(C)c1NC(=O)N(C)C[C@@H]1Oc2ncc(C#CCN(C)C)cc2C(=O)N([C@@H](C)CO)C[C@H]1C,inactive
3,C[C@H](CO)N1C[C@H](C)[C@H](CN(C)C(=O)Nc2ccc(F)cc2)OCCCC[C@H](C)Oc2ccc(NS(=O)(=O)c3ccc(F)cc3)cc2C1=O,inactive
4,COc1ccc(CN(C)C[C@@H]2Oc3ccc(NS(=O)(=O)c4c(C)noc4C)cc3CC(=O)N([C@H](C)CO)C[C@@H]2C)cc1,inactive
5,CNC[C@H]1Oc2cc(C#CC(C)(C)O)ccc2S(=O)(=O)N([C@H](C)CO)C[C@H]1C,inactive
6,C[C@@H]1CN([C@H](C)CO)C(=O)c2cccc(NC(=O)Nc3ccccc3)c2O[C@H]1CN(C)Cc1ccc(C(=O)Nc2ccccc2N)cc1,inactive
7,C[C@@H]1CN([C@@H](C)CO)S(=O)(=O)c2ccc(C#Cc3ccncc3)cc2O[C@@H]1CN(C)C(=O)C1CCOCC1,active
8,F[C@H]1CCNC1,inactive
9,COc1cccc(C(=O)Nc2ccc3c(c2)C(=O)N(C)[C@H]2CC[C@H](CC(=O)NCC(F)(F)F)O[C@H]2CO3)c1,inactive
10,CC[C@H](C)C[C@H](C)CCCCCCCCC(=O)N[C@H]1C[C@@H](O)[C@@H](NCCN)NC(=O)[C@@H]2[C@@H](O)CCN2C(=O)[C@H]([C@H](O)CCN)NC(=O)[C@H]([C@H](O)[C@@H](O)c2ccc(O)cc2)NC(=O)[C@@H]2C[C@@H](O)CN2C(=O)[C@H]([C@@H](C)O)NC1=O,inactive
11,COc1ccc(S(=O)(=O)Nc2ccc3c(c2)C(=O)N([C@H](C)CO)C[C@@H](C)[C@@H](CN(C)C(=O)Nc2cccc4ccccc24)O3)cc1,inactive
12,CC(C)NC(=O)Nc1ccc2c(c1)C(=O)N([C@H](C)CO)C[C@@H](C)[C@@H](CN(C)S(=O)(=O)c1ccccc1)O2,inactive
13,C[C@@H]1CN([C@@H](C)CO)C(=O)c2cccc(NC(=O)c3nc4ccccc4s3)c2O[C@@H]1CN(C)S(=O)(=O)c1cn(C)cn1,inactive
14,CN(C)C1CCN(C(=O)c2cnc(-c3noc4cc(-c5ccccc5C(F)(F)F)ccc34)s2)CC1,active
15,C[N+](C)(C)CCCCNC(=O)[C@H]1C[C@H]2C(=O)N3CCC[C@H]3C(=O)N2[C@H]1c1cccc(OCCO)c1,active
16,C[C@@H]1CCCCO[C@@H](CN(C)C(=O)Nc2cccc3ccccc23)[C@@H](C)CN([C@H](C)CO)C(=O)c2cc(NC(=O)Nc3ccc(C(F)(F)F)cc3)ccc2O1,inactive
17,Cn1cnc(S(=O)(=O)N[C@@H]2C=C[C@H](CC(=O)NCC3CC3)O[C@H]2CO)c1,inactive
18,COCCNC(=O)C[C@@H]1CC[C@@H]2[C@H](COc3ccc(NS(=O)(=O)c4ccc(Cl)cc4)cc3C(=O)N2C)O1,inactive
19,COc1ccc(NC(=O)Nc2cccc3c2O[C@@H](CN(C)C(=O)Nc2ccc(C(F)(F)F)cc2)[C@H](C)CN([C@@H](C)CO)C3=O)cc1,inactive
20,C[C@@H]1CN([C@@H](C)CO)C(=O)c2cc(NS(=O)(=O)c3cn(C)cn3)ccc2O[C@@H](C)CCCCO[C@H]1CN(C)C(=O)c1ccncc1,inactive
